Records with an inconclusive call do not appear. Where a call stands in place of a potency, no number is given. Calls of active or inactive are those of the source. Calls come from the whole dose curve; as a rule, active = well fitted cell-killing curve with a large enough effect in the repeat runs; inconclusive = weak or mixed curves, or effect the other way; inactive = flat fitted curve, though single readings scatter.
Potency is the fitted concentration of half-maximal effect.

The assay is described as follows: qHTS assay to identify small molecule antagonists of the androgen receptor (AR) signaling pathway using the MDA cell line - cell viability counter screen (AID 743041; note: nearly all actives have a fitted effect of over 45% in size). The settings on record: MDA-kb2 viability, CellTiter-Fluor, 16 h, cells co-treated with R1881 androgen agonist; series mostly up to 70.3 µM. The text has this:
National Center for Advancing Translational Sciences [NCATS]
NIH Chemical Genomics Center [NCGC]
U.S. Environmental Protection Agency [EPA]
National Institutes of Environmental Health Sciences [NIEHS]
National Toxicology Program [NTP]
U.S. Food and Drug Administration [FDA]
Androgen receptor (AR), a nuclear hormone receptor, plays a critical role in AR-dependent prostate cancer and other androgen related diseases. Endocrine disrupting chemicals (EDCs) and their interactions with steroid hormone receptors like AR may cause disruption of normal endocrine function as well as interfere with metabolic homeostasis, reproduction, developmental and behavioral functions. To identify the compounds that inhibit AR signaling, MDA-kb2 AR-luc cell line (from ATCC, deposited by Wilson et al.) was used to screen the Tox21 10K compound library. MDA-kb2 AR-luc cell line is human breast carcinoma cell line that was stably transfected with a luciferase reporter gene under control of the MMTV promoter containing response elements for both androgen receptor (AR) and glucocorticoid receptor (GR). The cytotoxicity of the Tox21 compound library against the MDA-kb2 AR-luc cell line was tested in parallel by measuring the cell viability using CellTiter-Fluor assay (Promega, Madison, WI) in the same wells.
Tox21 Assay Protocol Summary:
MDA-kb2 AR-luc cells were dispensed at 3,000 cells/4 uL/well of culture medium into white wall/solid-bottom 1536-well plates using a Multidrop Combi (ThermoFisher Scientific, Waltham, MA) dispenser. After the assay plates were incubated at a 37C and 0% CO2 for 5 hr, 23 nL of compounds dissolved in DMSO, positive controls or DMSO only was transferred to the assay plate by a Pintool station (Kalypsys, San Diego, CA), followed by addition of 1 uL of agonist (R1881) in culture medium using a Bioraptr Flying Reagent Dispenser (FRD) workstation (Beckman Coulter, Indianapolis, IN, USA). The plates were incubated at a 37C and 0% CO2 for 16 h. After 15.5 h incubation, 1uL of CellTiter-Fluor reagent (Promega) was added using a Bioraptr FRD to each plate for measuring cytotoxicity. The fluorescence intensity was quantified on a ViewLux plate reader (PerkinElmer, Shelton, CT) following 30 min incubation at 37C and 0% CO2.
A general note: In qHTS, concentration-response curves come from the screen itself.
`CCCC1O[C@@H]2C[C@H]3[C@@H]4CCC5=CC(=O)C=C[C@]5(C)[C@H]4[C@@H](O)C[C@]3(C)[C@]2(C(=O)CO)O1` (stereo not given in full): the Potency entry was “inactive”.
Next, `ON=C1CCCC1`: “inactive”; `CCCCCCCCCCC=O`: “inactive”.
With `CC(C)=CCOc1ccc(/C=C/C(=O)c2ccc(OCC=C(C)C)cc2OCC(=O)O)cc1` the entry was “inactive”; with `C/C=C1/C(=O)C[C@H]2[C@@H]3CCC4=CC(=O)CC[C@]4(C)[C@H]3CC[C@]12C`, “inactive”.
With `CSc1ccc(/C=C2/C(C)=C(CC(=O)O)c3cc(F)ccc32)cc1` the entry was “inactive”.
As to `Cc1cc(O)c(C(C)(C)C)cc1C(C)(C)C`, the Potency was 43.3 µM (active).
Next, `CCOC(=O)O[C@]1(C(=O)OCCl)CC[C@H]2[C@@H]3CCC4=CC(=O)C=C[C@]4(C)[C@H]3[C@@H](O)C[C@@]21C`: “inactive”.
With `CCc1cc(Cc2cc(CC)c(N)c(CC)c2)cc(CC)c1N` the entry was “inactive”.
With `CCCCCCCC/C=C/CCCCCCCC1=NCCN1CCO` the entry was “inactive”; with `O=C(Oc1cccc2cccnc12)c1ccccc1`, 6.99 µM (active); with `COc1c(C)c2c(c(O)c1C/C=C(\C)CCC(=O)O)C(=O)OC2`, “inactive”.
As to `CCCCCCCCCCCCCC[P+](CCCC)(CCCC)CCCC` (tested in a mixture with another compound), the Potency is 5.48 µM (active).
Consider `CSc1cnc(C)cn1`, for which the Potency result is “inactive”.
For `On1ccccc1=S`, the Potency was 0.959 µM (active).
On to `O=C1c2c(O)ccc(Nc3ccc(CCO)cc3)c2C(=O)c2c([N+](=O)[O-])ccc(O)c21`, for which the Potency entry was “inactive”.
With `N#CSc1ccc(N)c([N+](=O)[O-])c1` the figure was 61.5 µM (active); with `[Cl][Au]([Cl])[Cl]`, 48.6 µM (active).
Next, `CN(C)c1ccc(SC#N)cc1`: “inactive”.
On to `CCCCN1C(=O)[C@@H]([C@H](O)C2CCCCC2)NC(=O)C12CCN(Cc1ccc(Oc3ccc(C(=O)O)cc3)cc1)CC2`, for which the Potency result was “inactive”.
With `S=c1[nH]c2ccccc2s1` the entry was “inactive”; with `CCCCN(CCCC)c1ccc(C(=O)c2ccccc2C(=O)O)c(O)c1`, “inactive”; with `C[n+]1cc2c3c(ccc2c2ccc4cc5c(cc4c21)OCO5)OCO3`, 26.6 µM (active).
With `CCCCCCCCCCCCCCCC[N+](C)(C)CCN(Cc1ccc(OC)cc1)c1ncccn1` the entry was “inactive”.
Next, `CCC1OCC(COc2ccc(Oc3ccccc3)cc2)O1` (stereo not given): “inactive”; `C/C=C(\C)C(=O)OCc1ccccc1`: “inactive”.
Turning to `Cc1cccc(S(=O)(=O)O)c1C`, the Potency entry was “inactive”.
Turning to `C=C(C)C(=O)OCC[N+](C)(C)C`, the Potency entry was “inactive”.
With `Oc1ccc2c(c1)-c1ccccc1C2` the entry was “inactive”.
Next, `CCc1oc2ccccc2c1C(=O)c1cc(Br)c(O)c(Br)c1`: “inactive”; `O=C(OCC1CO1)C1CCCCC1C(=O)OCC1CO1` (stereo not given): “inactive”; `Cc1cc(O)c(C(C)(C)C)cc1Sc1cc(C(C)(C)C)c(O)cc1C`: 38.5 µM (active).
With `C[C@@H](NCCCc1cccc(C(F)(F)F)c1)c1cccc2ccccc12` the entry was “inactive”.
As to `CC(NN)c1ccccc1` (stereo not given), the Potency result is “inactive”.
As to `CCc1cc(SCc2sc(-c3ccc(C(F)(F)F)cc3)nc2CN2CCN(c3ccc(OC)cc3)CC2)ccc1OCC(=O)O`, the Potency result is “inactive”.
With `CCCCCCCCCCCCCCCC(=O)OC[C@H](O)[C@H]1OC(=O)C(O)=C1O` the entry was “inactive”.
Next, `CCCCCCCCCCCCCCCCCC[N+](C)(C)C`: 48.7 µM (active).
With `Cc1cc(N)c(S(=O)(=O)O)cc1Cl` the entry was “inactive”; with `CCN(C(=O)N(CC)c1ccccc1)c1ccccc1`, “inactive”.
Turning to `Nc1ccccc1O`, the Potency is 53.8 µM (active).

For the origin of these results see PubChem BioAssay (Tox21).
